These results are taken from PubChem BioAssay (NCATS).

A short description of assay [1]: Viability qHTS for spleen associated tyrosine kinase inhibitor (SYKi) drug resistant MV4-11 cells (AID 1963824). Note: nearly all actives have a fitted effect of over 35% in size. In outline: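 SYK inhibitor-resistant MV4-11 AML cells, 500 per well, added to predispensed compounds and incubated 72 hr at 37 C, 5% CO2. Viability measured by CellTiter-Glo luminescence after 10 min at room temperature.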
A general note: In qHTS, concentration-response curves come from the screen itself.

Assay [2] in a line: Cellular viability qHTS for adrenocortical cancer (ACC) cell line SW-13 (AID 1963989).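 For activity (max response): cells grown in serum-free medium with ITS supplement; % is set by controls: 0 for no effect and ±100 for the full control effect.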 Note: nearly all actives have a fitted effect of over 65% in size. Particulars: SW-13 ACC cells viability, CellTiter-Glo, 48 h; activity (max response): stronger effect = lower value. Put shortly: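 SW-13 cells in ITS-supplemented serum-free DMEM were plated overnight, then exposed for 48 h at 37C to compound titrations (up to 46 uM final). Viability was read by CellTiter-Glo luminescence; four-parameter logistic fits gave IC50 and efficacy.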

Assay [3] in a line: Cellular viability qHTS for adrenocortical cancer (ACC) cell line NCI-H295R (AID 1963990).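 For activity change, negative = viability loss: 0% = DMSO only wells and -100% = full killing with cytotoxic reference compound.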 Note: nearly all actives have a fitted effect of over 60% in size. Put shortly: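 Luminescent ATP read-out (CellTiter-Glo, 20 min RT) after 48 h drug exposure of NCI-H295R cells; a titration up to 46 uM final. Data normalized to doxorubicin (100% inhibition) and DMSO (0%); 4-parameter fit gives IC50, max response.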

“And” between values parts separate entries of the source, which are not always exact repeats. Equal entries are not always repeated. Records with an inconclusive call do not appear. Unmarked numbers belong to inactive results. The source made the active and inactive calls. Calls come from the whole dose curve; as a rule, active = well fitted curve in the direction sought with a large enough effect; inconclusive = small, poorly fitted or top-dose-only effect, or another doubt; inactive = no such curve, though single readings can be large; an effect the other way counts as inactive or inconclusive.
Potency is the fitted concentration of half-maximal effect.

Take `CCCCC(CC)COC(=O)c1ccccc1C(=O)O` (centres undefined): in assay [1], the Potency is 19.7 µM (active). Moreover, the activity (max response) in assay [2] is 6.28%. Moreover, the Potency result in assay [3] is “inactive”.

Regarding `CC(C)(C)NC(=O)c1cncn1C1CCN(c2ccc(-c3nnc(C(F)(F)F)o3)cn2)CC1`, the Potency was 2.95 µM (active) in assay [1] and 2.82 µM (active) in assay [3]. Also, the activity (max response) in assay [2] was -14%.

As for `COc1cc([C@H]2Oc3cc([C@H]4Oc5cc(O)cc(O)c5C(=O)[C@@H]4O)ccc3O[C@@H]2CO)ccc1O`, the Potency in assay [1] is 18.6 µM (active). Further, in assay [2], the activity (max response) was 11.7% and -16.7%. In assay [3], the Potency result was “inactive”.

As for `C[C@H](NC(=O)CCC(F)(F)F)C(=O)N[C@@H]1C(=O)N(CCO)c2ncccc2-c2ccccc21`, the Potency entry in assay [1] and in assay [3] was “inactive” in each case. Besides, the activity (max response) in assay [2] is -28.7%.

In the case of `C[C@@H](Oc1ccc2[nH]nc(/C=C/c3cnn(CCO)c3)c2c1)c1c(Cl)cncc1Cl`, the figures for the Potency in assay [1], in assay [2] and in assay [3] were 0.0525 µM (active), 3.98 µM (active) and 5.01 µM (active), respectively.

On to `C[C@@H](OC[C@@]1(c2ccccc2)CC[C@]2(CCC(=O)N2)CN1)c1cc(C(F)(F)F)cc(C(F)(F)F)c1`, for which the figures for the Potency in assay [1], in assay [2] and in assay [3] were 7.42 µM (active), 25.1 µM (active) and 25.1 µM (active), respectively.

For the compound `CC(CNC1CCCCC1)OC(=O)c1ccccc1` (centres undefined), the Potency result in assay [1] and in assay [3] was “inactive” throughout. Besides, the activity (max response) in assay [2] was -5.58%.

Regarding `Nc1nc(N)c2nc(-c3cccc(Cl)c3)c(N)nc2n1`, the Potency in assay [1] was 1.48 µM (active); in assay [2], 1.26 µM (active); in assay [3], 1.12 µM (active).

Consider `CC(=O)[C@H]1CC[C@H]2[C@@H]3C[C@H](C)C4=CC(=O)CC[C@]4(C)[C@H]3[C@@H](O)C[C@]12C`, for which, in assay [1], the Potency is 23.7 µM (active). Further, in assay [2], the activity (max response) is 8.53%. Besides, the Potency result in assay [3] was “inactive”.

Consider `CC1=C(/C=C/C(C)=C/C=C/C(C)=C\C(=O)O)C(C)(C)CCC1`, for which the Potency in assay [1] is 6.61 µM (active). Besides, the activity (max response) in assay [2] was -0.514%. Moreover, the Potency entry in assay [3] was “inactive”.

Regarding `O=C(NC[C@H](O)CN1CCc2ccccc2C1)c1ccnc(NC2CCC2)c1`, the Potency in assay [1] is 6.61 µM (active). The activity (max response) in assay [2] is -19.6%. Also, the Potency result in assay [3] was “inactive”.

Regarding `O=c1cc(N2CCOCC2)oc2c(-c3ccc4c(c3)OCCO4)csc12`, the Potency in assay [1] is 0.59 µM (active); in assay [2], 11.2 µM (active); in assay [3], 2.51 µM (active).

`C/C(=C(\CCOP(=O)(O)O)SC(=O)c1ccccc1)N(C=O)Cc1cnc(C)nc1N`: the viability, % of control in assay [1] is 78.4% [at 4.97 µM]. Also, in assay [2], the activity (max response) was 11.3%. For the same compound, the activity change, negative = viability loss in assay [3] is 7.45% [at 3.81 µM].

In the case of `CC1(C)C(N(O)C(=O)Nc2ccc(Cl)cc2)N(c2ccc(Cl)cc2)C(=O)N1CC(=O)N/N=C/C=C/c1ccc([N+](=O)[O-])o1` (centres undefined), the Potency in assay [1] is 2.63 µM (active); in assay [2], 25.1 µM (active); in assay [3], 20 µM (active).

As for `CCOCc1nc2c(N)nc3ccccc3c2n1CC(C)(C)O`, the Potency in assay [1] is 18.6 µM (active). The activity (max response) in assay [2] is -23.1%. Besides, the Potency entry in assay [3] was “inactive”.

In the case of `COc1cccc(-c2cc(F)ccc2C2Cc3nc(N)nc(C)c3C(=O)N2)n1` (centres undefined), the Potency in assay [1] was 0.0186 µM (active); in assay [2] it was 0.112 µM (active); in assay [3], 0.0501 µM (active).

As to `CC(C)=CCC/C(C)=C/CC/C(C)=C/C(=O)OCC(=O)[C@@]1(O)CC[C@H]2[C@@H]3CCC4=CC(=O)C=C[C@]4(C)[C@H]3[C@@H](O)C[C@@]21C`, in assay [1], the Potency is 9.44 µM (active). Besides, in assay [2], the activity (max response) was 9.99%. Further, in assay [3], the Potency result is “inactive”.

For the compound `Cc1cc(C)nc(NS(=O)(=O)c2ccc(N)cc2)n1`, the Potency result in assay [1] and in assay [3] was “inactive” each time. Further, in assay [2], the activity (max response) was 6.1%.

Regarding `N#Cc1ccnc(N2C(=O)CC[C@H]2C(=O)N(c2cncc(F)c2)C(C(=O)NC2CC(F)(F)C2)c2ccccc2Cl)c1` (some centres undefined), the Potency result in assay [1] and in assay [3] was “inactive” throughout. Moreover, in assay [2], the activity (max response) was 6.42%.

Turning to `C=CC(=O)Nc1cc(N2CCN(CC)CC2)ccc1Nc1cc(N(C)C(=O)Nc2c(Cl)c(OC)cc(OC)c2Cl)ncn1`, in assay [1], the Potency was 7.42 µM (active). For the same compound, the activity (max response) in assay [2] is -15%. Moreover, the Potency entry in assay [3] was “inactive”.

For `CCCCCN(CCCOC)C(=O)C(CCC(=O)O)NC(=O)c1ccc(Cl)c(Cl)c1` (centres undefined), the Potency result in assay [1] and in assay [3] was “inactive” in each case. The activity (max response) in assay [2] is 5.62%.

For `CC1(C)O[C@@H]2C[C@H]3[C@@H]4CCC5=CC(=O)C=C[C@]5(C)[C@@]4(F)[C@@H](O)C[C@]3(C)[C@]2(C(=O)CO)O1`, the Potency in assay [1] was 10.6 µM (active). Further, the activity (max response) in assay [2] was 4.2% and -2%. Also, the Potency entry in assay [3] was “inactive”.

In the case of `COCCN1CCN(Cc2ccc(-c3n[nH]c4c3C(=O)c3c(NC(=O)NN5CCOCC5)cccc3-4)cc2)CC1`, the Potency in assay [1] was 0.0209 µM (active); in assay [2] it was 0.316 µM (active); in assay [3], 0.891 µM (active).

`CC(C)C(C)(C)C(C)(C)C(C)(C)S`: in assay [1], the Potency was 5.45 µM (active). Further, the activity (max response) in assay [2] was 7.64%. The Potency entry in assay [3] is “inactive”.

On to `COc1ccc(/C=N/NC(=O)c2ccncc2)cc1OC`, for which the Potency result in assay [1] and in assay [3] was “inactive” each time. In assay [2], the activity (max response) was -2.5%.

Consider `CCOC(=O)NNc1ccc(N(CC)CC(C)O)nn1` (centres undefined), for which the Potency entry in assay [1] and in assay [3] was “inactive” each time. Moreover, the activity (max response) in assay [2] was -8.2%.

As to `CC[C@H](NC(=O)[C@H](CS(=O)(=O)CC1CC1)N[C@@H](c1ccc(F)cc1)C(F)(F)F)C(=O)C(=O)NC1CC1`, the Potency result in assay [1] and in assay [3] was “inactive” in each case. In addition, the activity (max response) in assay [2] is -11.3%.

Consider `CCCC(=O)O[C@]1(C(=O)CC)CC[C@H]2[C@@H]3CCC4=CC(=O)CC[C@]4(C)[C@H]3[C@@H](O)C[C@@]21C`, for which the Potency entry in assay [1] and in assay [3] was “inactive” throughout. In addition, in assay [2], the activity (max response) was 0.342%.
